PubChem BioAssay (EPA / NIEHS)
Results filed as inconclusive are left out. Calls of active or inactive are those of the source. Rule for the calls: active = hit-call score of the fitted dose curve at least 0.9, where 1 is the maximum; inconclusive = response in the unintended direction; inactive = score below 0.9.

Molecular target: rat Thyrotropin Releasing Hormone Receptor (TRH), Trhr (gene 25570) (UniProt Q01717)
Assay: NVS_GPCR_rTRH: NovaScreen (NVS) G Protein-Coupled Receptor Assay for rat Thyrotropin Releasing Hormone Receptor (TRH) (AID 2283329);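 note: hit means lower bound tracer signal versus DMSO baseline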
Summary of the method: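 Rat forebrain membrane prep, radioligand displacement, filter scintillation readout at 4 h. Single conc 25 uM, duplicate; actives retested as concentration series. DMSO = negative control/baseline.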

Sequence of rat Thyrotropin Releasing Hormone Receptor (TRH), Trhr (gene 25570) (Q01717 whole entry, looked up): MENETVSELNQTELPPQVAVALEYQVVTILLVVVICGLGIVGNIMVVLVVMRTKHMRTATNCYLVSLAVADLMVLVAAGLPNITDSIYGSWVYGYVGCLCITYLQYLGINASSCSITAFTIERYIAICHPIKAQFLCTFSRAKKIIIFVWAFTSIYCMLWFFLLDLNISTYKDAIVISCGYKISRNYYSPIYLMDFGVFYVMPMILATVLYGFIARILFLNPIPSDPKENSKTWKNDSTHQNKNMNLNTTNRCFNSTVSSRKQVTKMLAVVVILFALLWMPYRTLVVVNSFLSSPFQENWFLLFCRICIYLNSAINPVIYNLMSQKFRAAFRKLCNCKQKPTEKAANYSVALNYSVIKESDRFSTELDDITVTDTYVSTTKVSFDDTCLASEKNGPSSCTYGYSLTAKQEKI

outcome, inactive:
CCCCCCCC/C=C\CCCCCCCC(=O)OCCO
CC(C)C1=CC2=CC[C@@H]3[C@](C)(CCC[C@@]3(C)C(=O)O)[C@H]2CC1
CCCCCCCCCCOS(=O)(=O)O
CCCCCc1ccc(Cl)cc1
CCO[Si](C)(OCC)OCC
CC(=O)OC(C)C
CN(C)c1ccc(C(=N)c2ccc(N(C)C)cc2)cc1
NC(=O)N=NC(N)=O
c1ccc2c(c1)ccc1cc3c(ccc4ccccc43)cc12
CO[Si](OC)(OC)c1ccccc1
CC(C)(C)c1ccc(N)cc1
C=C1C2CCC(C2)C1(C)C (stereo unspecified)
COC(=O)c1c(C)cc(O)c(C)c1O
CC/C=C\C/C=C\C/C=C\CCCCCCCC(=O)O
c1c[nH]cn1
Cc1ccc(C(C)c2ccc(C)c(C)c2)cc1C
Cc1cc(C)c(C)cc1C
CCN(CCC#N)c1ccc(N=Nc2c(Cl)cc([N+](=O)[O-])cc2Cl)cc1
NC(=O)c1ccccc1O
CCOC(=O)Cc1cccc2ccccc12
CC=C1CC2C=CC1C2 (stereo unspecified)
